# The campaign covered roughly 52,000 compounds. About 1,700 (3.3%) were called active. Cut-off read from the data, not from the text of the source: active = survival mostly below about 52% (no sharp cut-off); inactive = mostly above about 56%. Only a selection was taken, and actives are over-represented in it overall.
# Tested on: Wild type
# Assay: S. aureus survival, RN4220 and DeltatarO strains – OD600, teichoic acid synthesis inhibitors, primary screen (AID 463173)
# Conditions: S. aureus RN4220 wild type/DeltatarO growth, OD600, 18 h, stronger effect = lower value, screened at 18.75 µg/mL (by protocol)
row,Compound,survival
1,COc1ccc(-c2cc(C(F)(F)F)nc(NCc3ccc(Cl)cc3)n2)cc1,-3% (active)
2,CCOc1ccc(NC(=O)CSc2nnc3c(C)cc4ccccc4n23)cc1,132% (inactive)
3,CCOc1ccc(-n2c(SCC(=O)N3CCOCC3)nc3c([nH]c4ccccc43)c2=O)cc1,-3% (active)
4,CC1CCN(S(=O)(=O)c2ccc3c(ccc(=O)n3CC(=O)Nc3ccc(C(C)C)cc3)c2)CC1,-2% (active)
5,CCCN(C(=O)c1c(C)oc2ncnc(N3CCOCC3)c12)c1ccc(Cl)c(Cl)c1,74% (inactive)
6,O=c1c2sc3ccccc3c2n(Cc2cccc(Cl)c2)c(=O)n1Cc1ccco1,68% (inactive)
7,C=C(C)Cn1c(=O)c2c(nc3n2CCN3c2ccc(F)cc2)n(C)c1=O,85% (inactive)
8,CN1CCN(C(CNC(=O)C(=O)Nc2ccc(F)cc2)c2cccnc2)CC1 (configuration not stated),96% (inactive)
9,CCN(CC)c1ccc(C2Nc3ccccc3-c3cc(C)nn32)cc1 (configuration not stated),-1% (active)
10,Oc1c(C(c2ccc(Cl)cc2)N2CCC3(CC2)OCCO3)sc2nc(-c3ccco3)nn12 (configuration not stated),0% (active)
11,CCc1ccc(S(=O)(=O)Nc2cc3c(cc2N2CCOCC2)n(C)c(=O)c(=O)n3C)cc1,1% (active)
12,COc1ccc(-c2nc(CSCC(=O)N3CCN(c4ccccc4F)CC3)c(C)o2)cc1,24% (inactive)
13,O=C(NCCCN1CCN(c2ccccc2F)CC1)c1sc2ncccc2c1-n1cccc1,81% (inactive)
14,O=C(Nc1ccc(Br)cc1)Nc1nc2c(s1)CCCCCC2,82% (inactive)
15,CN(C)C(=O)CN(C#N)c1nc(Cl)nc(N(C)C)n1,110% (inactive)
16,CCOc1nc(-c2ccccc2)ccc1-c1noc(-c2ccc(C)cc2)n1,109% (inactive)
17,O=C(CSc1nnc(Cn2nnc3ccccc32)o1)N(Cc1ccc(Cl)cc1)c1ccccc1,141% (inactive)
18,CCN1CCN(C(c2ccccc2F)c2c(O)cc(C)n(CCOC)c2=O)CC1 (configuration not stated),45% (inactive)
19,Cc1ccc(CNC(=O)CN(C)S(=O)(=O)c2ccc3c(c2)c(=O)n(C)c(=O)n3C)cc1,84% (inactive)
20,O=C(CN1C(=O)c2ccccc2Sc2ncccc21)Nc1cccc(C(F)(F)F)c1,85% (inactive)
21,Cc1cc(C)n2c(SCC(=O)N(C)C3CCCCC3)nnc2n1,101% (inactive)
22,CC(C)N(C(=O)c1cc2c(Cl)nc3ccccc3c2s1)C1CCCCC1,-1% (active)
23,O=C(NCCCN1CCN(c2ccc(F)cc2)CC1)c1cc2c(s1)-c1ccccc1OC2,62% (inactive)

row,Compound,survival
1,CCC(C)NC(=O)CSc1nc(-c2ccc(F)cc2)cc(C(F)(F)F)n1 (configuration not stated),81% (inactive)
2,O=c1sc2ccccc2n1CCc1ccccc1,108% (inactive)
3,COc1ccc2cc(CNc3ccc(C)cc3)c(=O)n(CC(=O)Nc3cccc(Cl)c3C)c2c1,73% (inactive)
4,Cc1ccc(NC(=O)c2sc3ccccc3c2Cl)cc1,76% (inactive)
5,Cc1ccc(C(=O)CSc2nc3cc(C(=O)NC4CCCC4)ccc3c(=O)n2CC2CCCO2)cc1 (configuration not stated),75% (inactive)
6,Cc1cc(C)n(-c2nc3ccccc3nc2Nc2cccc(C)c2C)n1,7% (active)
7,Cc1cc(Nc2cccc(F)c2)n2nc(-c3ccco3)nc2n1,69% (inactive)
8,CCN(CC)C(=O)c1ccc2c(c1)N(Cc1c(F)cccc1Cl)C(=O)c1ccccc1S2,16% (active)
9,CCOc1ccccc1N(C)C(=O)c1cc2c(s1)-c1ccccc1OC2,13% (active)
10,CCCc1noc(-c2ccc(NCc3ccccc3OC)c([N+](=O)[O-])c2)n1,79% (inactive)
11,CCN(CC)Cc1cc(C(=O)O)oc1C(C)(C)C,106% (inactive)
12,CCOc1ccc(CN2CCN(Cc3ccc4c(c3)c3ccccc3n4CC)CC2)cc1,-1% (active)
13,COc1cccc(-n2c(=O)c3c(C)c(C(=O)N(C)C)sc3n(Cc3cccc(C)c3)c2=O)c1,10% (active)
14,COCCn1c(C)cc(O)c(C(c2ccccc2)N2CCN(C)CC2)c1=O (configuration not stated),87% (inactive)
15,Cc1[nH]c2ccc(Cl)cc2c(=O)c1CN1CCN(C)CC1,109% (inactive)
16,COc1ccc(C(=O)n2nc(-c3ccc(Cl)cc3)nc2NCc2ccco2)cc1,99% (inactive)
17,COc1ccc(OCC(O)Cn2c(C(C)C)nc3ccccc32)cc1 (configuration not stated),107% (inactive)
18,COc1cc(CNc2ccc3c(c2)ncn3C(C)C)cc(OC)c1OC,66% (inactive)
19,CCOC(=O)c1ccc(CN(Cc2ccc(F)cc2)S(=O)(=O)c2ccc(F)cc2)cc1,68% (inactive)
20,CC(C)c1ccc(C(=O)Nc2ccc(-c3nc4ccccc4s3)c(Cl)c2)cc1,141% (inactive)
21,CCN(C(=O)C1CCC(CNS(=O)(=O)c2cccc3nsnc23)CC1)c1cccc(C)c1 (configuration not stated),86% (inactive)
22,Cc1ccc(S(=O)(=O)NCC(Nc2cccc(Cl)c2)c2ccccc2)cc1 (configuration not stated),68% (inactive)
23,COc1ccc(Cl)cc1NC(=O)CN1C(=O)C(C)(C)c2cc(S(=O)(=O)N3CCCCC3)ccc21,81% (inactive)

row,Compound,survival
1,CCCCS(=O)(=O)c1oc(-c2cccs2)nc1S(=O)(=O)c1ccccc1,0% (active)
2,COc1ccc(-c2cc(C(=O)Nc3cccnc3Cl)no2)cc1OC,140% (inactive)
3,CCOc1ccccc1NC(=O)CSc1nc2ccccc2nc1N1CCOCC1,-11% (active)
4,CCN(CC)c1cc(C)c2cc(NC(=O)/C=C/c3ccc(C)cc3)ccc2n1,68% (inactive)
5,COc1ccc(CNC(=O)c2cnn(-c3ccccc3)c2-n2cccc2)cc1OC,126% (inactive)
6,Cc1cc(C)c(S(=O)(=O)N2CCN(Cc3ccc4c(c3)OCO4)CC2)cc1C,9% (active)
7,CCOc1ccc(OCC)c(NC(=O)c2cnc3c(-c4ccccc4)c(C)nn3c2C)c1,63% (inactive)
8,Cc1onc(-c2ccccc2Cl)c1C(=O)Oc1ccc(Br)cc1,4% (active)
9,CC(=O)c1ccc(N2CCN(C(=O)CCS(=O)(=O)c3ccc4c(c3)oc(=O)n4C)CC2)cc1,89% (inactive)
10,O=C(OCc1cc(=O)n2nc(C3CC3)sc2n1)c1cccc(NC(=O)c2ccccc2Cl)c1,57% (inactive)
11,CCOc1ccc(-c2cn3c(n2)sc2cc(C(=O)NCCCN4CCCCC4)ccc23)cc1,-1% (active)
12,CC(=O)N1CCc2cc(S(=O)(=O)NC(Cc3ccccc3)C(=O)Nc3ccc(Cl)cc3)ccc21 (configuration not stated),89% (inactive)
13,COc1ccc(NC(=O)CSc2nc(-c3ccc(OC)cc3)[nH]c2-c2ccc(OC)cc2)cc1,76% (inactive)
14,CCCNC(=O)c1ccc2nc(CCc3ccccc3)oc2c1,73% (inactive)
15,Cc1ccc(CN2CCN(C3CCN(C(=O)OC(C)(C)C)CC3)C(=O)C2=O)cc1,124% (inactive)
16,CCOc1ccc(NC(=O)CC2C(=O)N(c3cccc(C)c3)C(=O)N2Cc2cccs2)cc1 (configuration not stated),85% (inactive)
17,CC(NC(=O)c1ccccc1)c1n[nH]c(=S)n1C (configuration not stated),109% (inactive)
18,Cc1ccc(-n2c(SCC(=O)c3ccccc3)nc3c([nH]c4ccccc43)c2=O)cc1,-6% (active)
19,Cc1ccccc1Cn1nnc2c(=O)[nH]c(C3CCN(C(=O)c4ccccc4)CC3)nc21,25% (inactive)
20,Cc1ccc(Cl)cc1-n1c(SCC(=O)NCc2ccccc2)nc2n[nH]c(C)c2c1=N,72% (inactive)
21,C#CCNc1nc(CC(C)C)nc2c1nnn2Cc1ccccc1,101% (inactive)
22,CCC(C(=O)NC1CCCCC1)n1c(SCc2ccccc2F)nc2ccncc21 (configuration not stated),73% (inactive)
23,Cc1c(C(=O)N2CCCC2)oc2c1-c1nn(CC(=O)NCc3cccc(F)c3)cc1CC2,85% (inactive)

row,Compound,survival
1,Cc1ccc(-n2ncc3c(Nc4ccc5c(c4)OCCO5)ncnc32)cc1C,100% (inactive)
2,COc1ccc(-c2nc3ccccc3n3c(-c4cccc(C)c4)c4c(=O)n(C)c(=O)n(C)c4c23)cc1OC,77% (inactive)
3,COc1ccc(OC)c(NC(=O)Cn2cc(C(=O)c3ccc(Cl)cc3)c(=O)c3cc(OC)ccc32)c1,68% (inactive)
4,CCC(C)NC(=O)CSc1nc2n[nH]c(C)c2c(=N)n1-c1cc(Cl)ccc1C (configuration not stated),72% (inactive)
5,Cc1nnc(C)c2c(C)n(-c3ccc4c(c3)OCO4)c(C)c12,111% (inactive)
6,CCCCN(CCCC)C(=O)c1cc2c(=O)n3ccccc3nc2s1,61% (inactive)
7,COCCNC(=S)N1CCC(c2nc(-c3ccc(N(C)C)cc3)no2)CC1,107% (inactive)
8,COc1ccc(NC(=O)CC2C(=O)N(c3ccc(C)cc3)C(=O)N2C2CCCCC2)cc1 (configuration not stated),74% (inactive)
9,CCN1C(=O)SC(CC(=O)O)C1=O (configuration not stated),99% (inactive)
10,CC(C)NC(=O)CCSc1nc(-c2ccc3c(c2)OCO3)cc(C(F)(F)F)n1,77% (inactive)
11,Cc1ccc(N(CC(=O)Nc2ccc(Cl)cc2)S(=O)(=O)c2cccc3nonc23)cc1,125% (inactive)
12,CC1(C)CC2(C=CC(=O)CC2)CCO1 (configuration not stated),96% (inactive)
13,CCOC(=O)c1ccc(CN(Cc2ccccc2)S(=O)(=O)c2ccc(Cl)cc2)cc1,0% (active)
14,Cc1ccc(S(=O)(=O)c2nc(-c3ccccc3)oc2N2CCCCCC2)cc1,6% (active)
15,O=C(Nc1cc(Cl)ccc1Cl)c1cc(S(=O)(=O)NCCc2ccccc2)ccc1F,133% (inactive)
16,COc1cc(C)ccc1OCCSc1nc(-c2cccc(C)c2)nc2cc(=O)[nH]n12,88% (inactive)
17,COC(=O)c1ccc(NC(=O)Cc2coc3cc(C)ccc23)cc1,106% (inactive)
18,CCOc1ccc(NC(=O)c2cnn3c2NC(c2ccccc2)=CC3c2cccc(OC)c2OC)cc1 (configuration not stated),85% (inactive)
19,CCOC(=O)c1cnc2ccc(OCC)cc2c1NCCc1ccc(OC)c(OC)c1,133% (inactive)
20,O=C(CSc1nnc(-c2ccccc2)c(-c2ccccc2)n1)Nc1ccccc1Cl,70% (inactive)
21,COc1ccc(OCC(=O)Nc2ccc(-c3nc4cc(C)c(C)cc4o3)cc2)cc1,77% (inactive)
22,COc1ccccc1-c1nn(CCC(=O)Nc2ccccc2)c2nc(C)cc(C)c12,86% (inactive)
23,COc1cccc(CNC(=O)c2c(C)nn(-c3cccc(C)c3)c2-n2cccc2)c1,71% (inactive)
